Calls of active or inactive are those of the source.

The test system of assay [1] is Plasmodium falciparum Sir2 (PF13_0152, Sir2A). Kind of assay: Plasmodium falciparum Sir2A binding compounds – biochemical, small-molecule microarray, 635 nm fluorescence, primary screen (AID 1098).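 Further: score merges spot fluorescence intensity with its signal-to-noise ratio.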 The note with it: fluorescence 635 nm, higher = more signal.
Assay [2] is described as follows: probe aDKK1 binding to arrayed compounds – biochemical, biotinylated probe, 635/667 nm fluorescence, primary screen (AID 1099).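 Further: score merges 667nm spot fluorescence with signal to noise across triplicate slides.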 The following applies: small-molecule microarray, higher = more signal.
The nature of assay [3]: probe aCHRDL2 binding to arrayed compounds – biochemical, biotinylated probe, 635/667 nm fluorescence, primary screen (AID 1100). The following applies: small-molecule microarray, higher = more signal.
A short description of assay [4]: change in splice reporter luminescence, either direction, cell-based, HEK293, spliceosome inhibition project, primary screen (AID 1101).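 Further: HEK293 cells carrying a splicing-competent luciferase reporter gene; test concentration not given here.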 The following applies: HEK293 splicing luciferase reporter, 24 h, higher = more signal, called active from +8 up or from −8 down.
The target of assay [5] is Fibroblast growth factor 10 (Homo sapiens) (UniProt O15520). Nature of the assay: compounds binding fibroblast growth factor 10 – biochemical, small-molecule microarray, 635 nm fluorescence, primary screen (AID 1102). The note with it: FGF10 binding, fluorescence 635 nm, higher = more signal.
Fibroblast growth factor 10 (Homo sapiens), sequence (O15520 whole entry, looked up): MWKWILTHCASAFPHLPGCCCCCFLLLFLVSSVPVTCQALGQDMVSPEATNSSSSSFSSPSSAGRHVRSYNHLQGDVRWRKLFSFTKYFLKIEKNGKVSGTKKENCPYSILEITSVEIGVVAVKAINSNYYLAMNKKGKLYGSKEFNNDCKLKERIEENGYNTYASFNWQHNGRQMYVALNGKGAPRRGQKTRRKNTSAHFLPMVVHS
Assay [6] relates to glycogen synthase kinase-3 (GSK3A per assay name; protocol says GSK3B). Kind of assay: compounds binding glycogen synthase kinase-3 – biochemical, small-molecule microarray, 635 nm fluorescence, GSK3A, primary screen (AID 1103). Further: the record names both GSK3A and GSK3B. The following applies: fluorescence 635 nm, higher = more signal.
In assay [7] the target is Epidermal growth factor receptor (Homo sapiens) (UniProt P00533). Kind of assay: compounds binding epidermal growth factor receptor – biochemical, small-molecule microarray, 635 nm fluorescence, primary screen (AID 1104).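 Further: score merges 667 nm emission intensity with spot signal to noise over triplicate slides.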 The following applies: EGFR binding, higher = more signal.
Epidermal growth factor receptor (Homo sapiens), sequence (P00533 whole entry, looked up): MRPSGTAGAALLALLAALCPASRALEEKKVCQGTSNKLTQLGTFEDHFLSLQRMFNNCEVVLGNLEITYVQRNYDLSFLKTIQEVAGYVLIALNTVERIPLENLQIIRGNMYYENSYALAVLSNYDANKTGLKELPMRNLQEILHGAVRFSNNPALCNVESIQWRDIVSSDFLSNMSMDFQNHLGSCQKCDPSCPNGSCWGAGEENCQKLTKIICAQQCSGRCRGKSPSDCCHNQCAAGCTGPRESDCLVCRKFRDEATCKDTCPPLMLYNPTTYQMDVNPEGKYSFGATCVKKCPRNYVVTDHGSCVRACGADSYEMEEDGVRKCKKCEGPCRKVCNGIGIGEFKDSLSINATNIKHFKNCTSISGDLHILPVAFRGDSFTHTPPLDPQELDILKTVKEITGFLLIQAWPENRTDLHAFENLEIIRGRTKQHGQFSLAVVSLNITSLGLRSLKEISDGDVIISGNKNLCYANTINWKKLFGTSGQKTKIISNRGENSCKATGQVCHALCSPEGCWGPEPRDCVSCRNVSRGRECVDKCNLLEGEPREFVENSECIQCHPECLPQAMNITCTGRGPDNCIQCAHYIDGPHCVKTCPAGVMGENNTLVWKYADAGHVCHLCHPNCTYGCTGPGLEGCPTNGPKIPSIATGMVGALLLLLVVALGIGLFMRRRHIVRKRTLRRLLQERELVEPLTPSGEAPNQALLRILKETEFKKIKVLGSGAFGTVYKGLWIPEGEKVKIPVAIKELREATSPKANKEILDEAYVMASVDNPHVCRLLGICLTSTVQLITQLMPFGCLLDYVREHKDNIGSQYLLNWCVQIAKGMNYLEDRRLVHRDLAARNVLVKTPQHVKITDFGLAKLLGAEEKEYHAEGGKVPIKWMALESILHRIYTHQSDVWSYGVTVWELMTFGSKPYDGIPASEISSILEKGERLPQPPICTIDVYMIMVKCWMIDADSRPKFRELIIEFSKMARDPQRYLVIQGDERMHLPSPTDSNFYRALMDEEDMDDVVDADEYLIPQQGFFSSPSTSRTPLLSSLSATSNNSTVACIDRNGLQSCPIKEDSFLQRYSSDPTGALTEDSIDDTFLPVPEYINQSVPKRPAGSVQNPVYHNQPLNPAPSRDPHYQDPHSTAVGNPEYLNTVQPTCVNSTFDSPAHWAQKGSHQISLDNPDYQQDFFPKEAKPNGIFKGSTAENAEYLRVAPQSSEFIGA
Assay [8] concerns the target Follistatin-related protein 3 (Homo sapiens) (UniProt O95633). Nature of the assay: compounds binding follistatin-related protein 3 – biochemical, small-molecule microarray, 635 nm fluorescence, primary screen (AID 1105).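 Further: score merges emission near 667 nm and signal to noise per printed spot across three slides.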 The note with it: FSTL3 binding, higher = more signal.
The target in assay [9] is Dickkopf-related protein 1 (Homo sapiens) (UniProt O94907). Nature of the assay: small molecules binding DKK1 protein – biochemical, small-molecule microarray, 635 nm fluorescence scan, primary screen (AID 1106).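 Further: score merges emission near 667 nm with signal to noise over three replicate slides.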 The following applies: higher = more signal.
Dickkopf-related protein 1 (Homo sapiens), sequence (O94907 whole entry, looked up): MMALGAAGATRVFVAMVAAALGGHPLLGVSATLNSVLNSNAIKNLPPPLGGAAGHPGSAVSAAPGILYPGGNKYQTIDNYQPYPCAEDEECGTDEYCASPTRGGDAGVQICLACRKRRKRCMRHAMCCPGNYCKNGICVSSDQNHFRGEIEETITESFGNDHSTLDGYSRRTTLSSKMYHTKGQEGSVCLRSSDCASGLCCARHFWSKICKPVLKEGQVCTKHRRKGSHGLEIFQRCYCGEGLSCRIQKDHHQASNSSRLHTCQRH
In assay [10] the test system is Inhibin beta A chain (activin A). Nature of the assay: small molecules binding activin A – biochemical, small-molecule microarray, 635 nm fluorescence scan, primary screen (AID 1107).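 Further: mouse activin A protein probed at 4.33 µg/mL on printed slides; score merges bound-protein fluorescence near 667 nm with spot signal-to-noise.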 The note with it: INHBA, higher = more signal.
For assay [11], the system named is Human papillomavirus type 1a protein E7 (residues 44-93). Kind of assay: small molecules binding HPV E7 44-93 – biochemical, small-molecule microarray, residues 44-93, 635 nm fluorescence, primary screen (AID 1108).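 Further: E7 fragment applied at 1 µg/mL in TBST for 1 h at 4 C; score combines spot fluorescence with its signal to noise ratio.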 The following applies: fluorescence 635 nm, higher = more signal.
A short description of assay [12]: hepatitis C replication reporter changes, two-sided – Huh7 cells, luciferase reporter, HCV replication inhibitor project, primary screen (AID 1109).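 Further: huh7 hepatoma cells harbouring a luciferase neomycin HCV replicon reporter; luciferase luminescence as measure of HCV replicon replication; test concentration not given here.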 The following applies: Huh7 HCV replicon luciferase reporter, 48 h; higher = more signal.
Assay [13] has as its target Left-right determination factor 2 (Homo sapiens) (UniProt O00292). Kind of assay: small molecules binding LEFTY2 protein – biochemical, small-molecule microarray, 635 nm fluorescence scan, primary screen (AID 1110). The note with it: higher = more signal.
The target in assay [14] is Calmodulin-1 (Homo sapiens) (UniProt P0DP23). Nature of the assay: small molecules binding calmodulin-1 with EGTA – biochemical, small-molecule microarray, Cy5-labelled CALM1, profiling panel (AID 1111).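 Further: labelled calmodulin applied in Tris saline Tween buffer holding calcium plus EGTA and DTT.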 The following applies: Cy5-CALM1 binding fluorescence, higher = more signal.
Assay [15] has the same target. Nature of the assay: small molecules binding Ca-loaded calmodulin-1 – biochemical, small-molecule microarray, Cy5-labelled CALM1, plus calcium, artefact control for SMM control-protein annotation, profiling panel (AID 1112).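 Further: score merges spot fluorescence with signal to noise from triplicate slides.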 The note with it: Cy5-CALM1 binding fluorescence, higher = more signal.
Assay [16] in a line: probe aWnt5a binding to arrayed compounds – biochemical, biotinylated probe, 635/667 nm fluorescence, primary screen (AID 1113).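 Further: score merges 667 nm fluorescence intensity with signal-to-noise per printed feature.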 The note with it: small-molecule microarray, higher = more signal.
Assay [17] can be described thus: probe aShh binding to arrayed compounds – biochemical, biotinylated probe, 635/667 nm fluorescence, primary screen (AID 1114).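 Further: probe is biotin-labelled aShh protein from a stem cell growth factor screen; measures binding of labelled protein to compounds printed on the slide; score merges feature fluorescence at 667 nm with signal-to-noise.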 The note with it: small-molecule microarray, higher = more signal.
Assay [18] is described as follows: probe aNog binding to arrayed compounds – biochemical, biotinylated probe, 635/667 nm fluorescence, primary screen (AID 1115).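 Further: probe is biotinylated aNog protein used at 0.15 µg/mL for 1 h at 4 C; z-score combines 667 nm fluorescence of each spot with its signal to noise.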 The note with it: small-molecule microarray, higher = more signal.
Assay [19] has as its target Torsin-1A-interacting protein 1 (Homo sapiens) (UniProt Q5JTV8). Nature of the assay: compound microarray binding of lysate hLAP1 – cell lysate, small-molecule microarray, COS7 lysate, 635/667 nm fluorescence, primary screen (AID 1116). The note with it: 635 nm fluorescence, higher = more signal.
The target in assay [20] is Alpha-bungarotoxin (Bungarus multicinctus) (UniProt P60615). Nature of the assay: compounds binding labelled alpha-BTX control protein – biochemical, small-molecule microarray, Alexa647 label, 635/667 nm fluorescence, artefact control for SMM control protein annotation, profiling panel (AID 1117). The note with it: alpha-BTX-A647 binding fluorescence, higher = more signal.
Alpha-bungarotoxin (Bungarus multicinctus), sequence (P60615 whole entry, looked up): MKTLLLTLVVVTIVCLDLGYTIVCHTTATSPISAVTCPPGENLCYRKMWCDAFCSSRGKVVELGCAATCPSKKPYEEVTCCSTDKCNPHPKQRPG

Follistatin-related protein 3 (Homo sapiens), sequence (O95633 whole entry, looked up): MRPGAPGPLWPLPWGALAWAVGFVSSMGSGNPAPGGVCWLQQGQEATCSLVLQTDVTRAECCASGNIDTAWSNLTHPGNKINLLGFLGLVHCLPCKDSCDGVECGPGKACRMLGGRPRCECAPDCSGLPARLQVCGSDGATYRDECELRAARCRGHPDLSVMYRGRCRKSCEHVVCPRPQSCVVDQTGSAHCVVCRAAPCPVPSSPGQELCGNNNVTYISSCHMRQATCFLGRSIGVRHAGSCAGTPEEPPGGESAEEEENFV
Torsin-1A-interacting protein 1 (Homo sapiens), sequence (Q5JTV8 whole entry, looked up): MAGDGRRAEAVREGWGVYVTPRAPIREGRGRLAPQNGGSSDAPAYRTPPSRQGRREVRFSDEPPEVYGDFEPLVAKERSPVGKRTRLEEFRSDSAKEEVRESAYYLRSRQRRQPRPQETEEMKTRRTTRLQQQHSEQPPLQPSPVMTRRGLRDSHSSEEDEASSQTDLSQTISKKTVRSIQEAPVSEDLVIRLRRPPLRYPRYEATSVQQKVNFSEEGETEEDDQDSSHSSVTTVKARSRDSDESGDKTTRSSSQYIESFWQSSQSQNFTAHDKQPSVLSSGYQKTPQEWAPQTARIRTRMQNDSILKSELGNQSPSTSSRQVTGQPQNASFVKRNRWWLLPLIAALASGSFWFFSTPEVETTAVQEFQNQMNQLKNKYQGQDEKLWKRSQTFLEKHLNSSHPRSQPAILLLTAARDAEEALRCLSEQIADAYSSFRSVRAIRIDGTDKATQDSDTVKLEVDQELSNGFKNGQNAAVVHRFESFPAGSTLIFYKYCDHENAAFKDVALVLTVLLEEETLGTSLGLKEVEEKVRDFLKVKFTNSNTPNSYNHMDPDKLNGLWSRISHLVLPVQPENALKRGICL
Left-right determination factor 2 (Homo sapiens), sequence (O00292 whole entry, looked up): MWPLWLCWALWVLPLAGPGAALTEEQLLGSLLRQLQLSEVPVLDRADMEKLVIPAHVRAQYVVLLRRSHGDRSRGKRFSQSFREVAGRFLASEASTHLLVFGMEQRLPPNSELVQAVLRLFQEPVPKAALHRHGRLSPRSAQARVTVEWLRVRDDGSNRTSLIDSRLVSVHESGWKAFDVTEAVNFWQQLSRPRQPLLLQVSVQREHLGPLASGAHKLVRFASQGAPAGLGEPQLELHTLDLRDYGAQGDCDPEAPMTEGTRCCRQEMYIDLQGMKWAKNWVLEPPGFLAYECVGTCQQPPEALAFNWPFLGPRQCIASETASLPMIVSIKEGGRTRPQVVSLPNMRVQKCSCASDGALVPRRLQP

Regarding `COC(=O)C1(CC(C)C)C=C2C(=C(C)C(=O)C2C)CN1` (stereo not given), the composite z-score was -0.211 in assay [1]; 1.34 in assay [2]; 1.14 in assay [3]; 0.069 in [5]; -0.279 in assay [6]; -0.155 in assay [7]. For the same compound, the composite z-score in [8] is 0.641; in [9] it was -0.15; in assay [10] it was 1.43; in assay [11], -0.412; in assay [13], -0.253; in assay [14] it was 0.0595. In addition, the composite z-score in [15] came out at 0.89; in assay [16] it was 0.432; in assay [17], 1.79; in [18], 0.825; in [19], 0.653; in assay [20], 0.096. In addition, the z-score in [4] was 1.68 (inactive); in assay [12] it was -1.01.

Take `O=C1OC[C@@H](c2ccccc2)n2cc(/C=C/c3ccccc3)cc21`: the composite z-score in assay [1] is 0.753; in [2], -0.222; in assay [3], 0.0504; in assay [5], -0.256; in [6], -0.678; in [7], -0.609. For the same compound, the composite z-score in assay [8] is -0.513; in [9] it was -0.161; in assay [10] it was 0.0778; in assay [11] it was 0.06; in assay [13], -0.623; in assay [14], -0.638. The composite z-score is -1.27 in assay [15]; -0.197 in [16]; -0.0709 in [17]; -0.367 in assay [18]; -0.948 in assay [19]; 0.45 in [20]. Further, the z-score in [4] was -1.55 (inactive); in assay [12], -0.18.

`CCN1C(=O)C2CC(=O)C3C(CN(S(=O)(=O)c4ccc(C)cc4)C3c3ccc(C)cc3)C2C1=O` (stereo not given): the composite z-score in assay [1] is 0.959; in assay [2], 0.972; in assay [3] it was 0.882; in [5] it was 0.193; in assay [6], 0.338; in [7], -0.483. Besides, the composite z-score in assay [8] is -0.167; in assay [9] it was -0.295; in assay [10], 1.15; in [11], -1.69; in assay [13] it was 0.015; in [14], 1.85. For the same compound, the composite z-score in assay [15] was 0.495; in [16] it was -0.0269; in assay [17] it was 0.749; in assay [18], 0.685; in assay [19] it was 1.08; in assay [20], -0.344. Moreover, the z-score was -0.106 (inactive) in [4] and -2.44 in assay [12].

As to `[N-]=[N+]=NCc1ccccc1[C@H]1OC(c2ccc(OCCCO)cc2)=N[C@@]1(Cc1ccccc1N=[N+]=[N-])C(=O)N1CCOCC1`, the composite z-score in assay [1] is 1.02; in [2], 0.596; in assay [3], 0.828; in assay [5], 0.458; in assay [6] it was 1.1; in assay [7], -0.292. The composite z-score in assay [8] was 0.29; in assay [9], -0.287; in assay [10] it was 0.594; in assay [11], 1.39; in assay [13] it was -0.267; in assay [14], 1.86. The composite z-score in [15] is 0.642; in assay [16], 0.0115; in [17], 0.539; in assay [18] it was 1.44; in assay [19] it was 0.506; in assay [20], 1.4. For the same compound, the z-score in [4] is -0.1 (inactive); in [12], -2.2.

As for `O=C1O[C@H](c2ccccc2)[C@H](c2ccccc2)N2[C@H]1[C@@H](C(=O)Nc1nc3ccccc3s1)[C@]1(C(=O)Nc3ccccc31)[C@H]2c1ccccc1OCCO`, the composite z-score in [1] was 1.42; in assay [2], 0.0289; in assay [3] it was 0.505; in assay [5], 0.475; in [6] it was 0.901; in [7], -0.115. For the same compound, the composite z-score in assay [8] is 0.399; in assay [9] it was -0.086; in assay [10], 0.121; in assay [11], 1.39; in assay [13], 0.364; in assay [14], 2.01. Further, the composite z-score in assay [15] was 0.736; in assay [16] it was -0.0405; in assay [17] it was -0.0289; in [18], -0.501; in assay [19] it was 2.27; in [20], 1.69. In addition, the z-score is -0.539 (inactive) in [4] and -2.72 in assay [12].

With `CC(C)c1ccc(NN2C(C(O)C3CCCCC3)C=CC3C(=O)N(c4ccccc4)C(=O)C32)cc1` (stereo not given), the composite z-score was determined as 1.4 in assay [1]; 0.929 in assay [2]; 1.11 in [3]; 0.802 in [5]; 1.24 in [6]; 0.478 in assay [7]. In addition, the composite z-score in assay [8] was found to be 1.11; in [9], 0.794; in assay [10], 0.874; in assay [11], 0.324; in assay [13], 0.176; in assay [14], 2.23. The composite z-score in assay [15] is 0.842; in assay [16], 0.0219; in assay [17] it was -0.144; in [18], 0.302; in assay [19] it was 0.678; in [20] it was 1.9. Besides, the figures for the z-score in assay [4] and in assay [12] were 0.194 (inactive) and -0.482, respectively.

These data come from PubChem BioAssay.
